# Measured values as given in the supplement of paper PMC9492666.
# Counter-ions that a name gives are not always drawn.
# Legend:
# [1] = test system: HCC1937; assay: relative cell viability, compound + erastin, vs DMSO (fraction of DMSO control); higher = less growth inhibition; conditions: 72 h
# [2] = test system: MDA-MB-231; assay: as above; conditions: 72 h
# 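Note: viability read by CCK-8 kit in 96-well plates, part of a combination screen pairing lipid-metabolism-targeting compounds with erastin.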
SMILES,relative cell viability [1],relative cell viability [2]
CN(C)C(=N)NC(=N)N [Metformin] + CCOc1ccccc1-n1c(C(C)N2CCN(C(=O)COc3ccc(Cl)cc3)CC2)nc2ccccc2c1=O [erastin],0.63,0.546
COc1ccc(-c2coc3cc(O)cc(O)c3c2=O)cc1 [Biochanin A] + CCOc1ccccc1-n1c(C(C)N2CCN(C(=O)COc3ccc(Cl)cc3)CC2)nc2ccccc2c1=O [erastin],0.589,0.559
CN(CCOc1ccc(CC2SC(=O)NC2=O)cc1)c1ccccn1 (stereo not drawn) [Rosiglitazone maleate] + CCOc1ccccc1-n1c(C(C)N2CCN(C(=O)COc3ccc(Cl)cc3)CC2)nc2ccccc2c1=O [erastin],0.824,0.965
Cc1c(C(=O)NN2CCCCC2)nn(-c2ccc(Cl)cc2Cl)c1-c1ccc(Cl)cc1 [Rimonabant] + CCOc1ccccc1-n1c(C(C)N2CCN(C(=O)COc3ccc(Cl)cc3)CC2)nc2ccccc2c1=O [erastin],0.581,0.273
O=c1ccc2cc(O)c(O)cc2o1 [Esculetin] + CCOc1ccccc1-n1c(C(C)N2CCN(C(=O)COc3ccc(Cl)cc3)CC2)nc2ccccc2c1=O [erastin],0.648,0.711
O=c1c(O[C@@H]2O[C@H](CO)[C@@H](O)[C@H](O)[C@H]2O)c(-c2ccc(O)cc2)oc2cc(O)cc(O)c12 [Astragalin] + CCOc1ccccc1-n1c(C(C)N2CCN(C(=O)COc3ccc(Cl)cc3)CC2)nc2ccccc2c1=O [erastin],0.584,0.749
CCCCC[C@H](O)CC(=O)CCc1ccc(O)c(OC)c1 [6-Gingerol] + CCOc1ccccc1-n1c(C(C)N2CCN(C(=O)COc3ccc(Cl)cc3)CC2)nc2ccccc2c1=O [erastin],0.444,0.693
Cc1nc2c([nH]1)c(=O)n(C)c(=O)n2Cc1ccco1 [Furafylline] + CCOc1ccccc1-n1c(C(C)N2CCN(C(=O)COc3ccc(Cl)cc3)CC2)nc2ccccc2c1=O [erastin],0.672,0.767
COc1ccc2c(c1)CCC1C2CCC2(C)C(NCCCCCCN3C(=O)C=CC3=O)CCC12 (stereo not drawn) + CCOc1ccccc1-n1c(C(C)N2CCN(C(=O)COc3ccc(Cl)cc3)CC2)nc2ccccc2c1=O [erastin],0.47,0.67
Cc1cc(SCc2sc(-c3ccc(C(F)(F)F)c(F)c3)nc2C)ccc1OCC(=O)O + CCOc1ccccc1-n1c(C(C)N2CCN(C(=O)COc3ccc(Cl)cc3)CC2)nc2ccccc2c1=O [erastin],0.849,0.799
O=C(Nc1cccnn1)N1CCC(=Cc2cccc(Oc3ccc(C(F)(F)F)cn3)c2)CC1 + CCOc1ccccc1-n1c(C(C)N2CCN(C(=O)COc3ccc(Cl)cc3)CC2)nc2ccccc2c1=O [erastin],0.667,0.554
COc1ccc2c(=O)c(-c3ccccc3)coc2c1 [7-Methoxyisoflavone] + CCOc1ccccc1-n1c(C(C)N2CCN(C(=O)COc3ccc(Cl)cc3)CC2)nc2ccccc2c1=O [erastin],0.443,0.68
C[C@@H]1C(=O)O[C@H]2[C@H](O)[C@@]34O[C@@H]5OC(=O)[C@H](O)[C@@]56[C@H](C(C)(C)C)[C@H](O)C(OC3=O)[C@]64[C@@]12O (stereo partly drawn) [Ginkgolide C] + CCOc1ccccc1-n1c(C(C)N2CCN(C(=O)COc3ccc(Cl)cc3)CC2)nc2ccccc2c1=O [erastin],0.697,0.747
CN(C)C(=O)Nc1cccc(-c2ccc(N(C)C)cc2)c1 [Atglistatin] + CCOc1ccccc1-n1c(C(C)N2CCN(C(=O)COc3ccc(Cl)cc3)CC2)nc2ccccc2c1=O [erastin],0.438,1.06
Cn1nc(C(=O)N(Cc2ccccc2)Cc2ccc(C(=O)O)cc2)c2c1-c1cc(Cl)ccc1OC2 [Nidufexor] + CCOc1ccccc1-n1c(C(C)N2CCN(C(=O)COc3ccc(Cl)cc3)CC2)nc2ccccc2c1=O [erastin],0.638,0.771
CC(C)c1cc(C(C)C)c(CC(=O)NS(=O)(=O)Oc2c(C(C)C)cccc2C(C)C)c(C(C)C)c1 [Avasimibe] + CCOc1ccccc1-n1c(C(C)N2CCN(C(=O)COc3ccc(Cl)cc3)CC2)nc2ccccc2c1=O [erastin],0.508,0.791
COc1cc(C(C)=O)ccc1O [Acetovanillone] + CCOc1ccccc1-n1c(C(C)N2CCN(C(=O)COc3ccc(Cl)cc3)CC2)nc2ccccc2c1=O [erastin],0.508,0.666
C/C=C/c1cc(OC)c(OC)cc1OC [alpha-Asarone] + CCOc1ccccc1-n1c(C(C)N2CCN(C(=O)COc3ccc(Cl)cc3)CC2)nc2ccccc2c1=O [erastin],0.594,0.774
CC(C)(O)c1ccccc1CC[C@@H](SCC1(CC(=O)O)CC1)c1cccc(/C=C/c2ccc3ccc(Cl)cc3n2)c1 [Montelukast] + CCOc1ccccc1-n1c(C(C)N2CCN(C(=O)COc3ccc(Cl)cc3)CC2)nc2ccccc2c1=O [erastin],0.561,0.829
CCCCCC=CC(=O)CCc1ccc(O)c(OC)c1 [6-Shogaol] + CCOc1ccccc1-n1c(C(C)N2CCN(C(=O)COc3ccc(Cl)cc3)CC2)nc2ccccc2c1=O [erastin],0.639,0.559
NC(=O)c1cccc(-c2cccc(OC(=O)NC3CCCCC3)c2)c1 + CCOc1ccccc1-n1c(C(C)N2CCN(C(=O)COc3ccc(Cl)cc3)CC2)nc2ccccc2c1=O [erastin],0.756,0.568
CC[C@@H]1/C=C(\C)C[C@H](C)C[C@H](OC)[C@H]2O[C@@](O)(C(=O)C(=O)N3CCCC[C@H]3C(=O)O[C@H](/C(C)=C/[C@@H]3CC[C@@H](O)[C@H](OC)C3)[C@H](C)[C@@H](O)CC1=O)[C@H](C)C[C@@H]2OC [Ascomycin] + CCOc1ccccc1-n1c(C(C)N2CCN(C(=O)COc3ccc(Cl)cc3)CC2)nc2ccccc2c1=O [erastin],0.086,0.303
O=C(ON1C(=O)CCC1=O)N1CCN(C(c2ccc(Cl)cc2)c2ccc(Cl)cc2)CC1 [Cravatt Reagent] + CCOc1ccccc1-n1c(C(C)N2CCN(C(=O)COc3ccc(Cl)cc3)CC2)nc2ccccc2c1=O [erastin],0.886,0.772
CC(=O)Nc1nc(C)c(S(=O)(=O)Nc2ccc(C(O)(C(F)(F)F)C(F)(F)F)cc2)s1 + CCOc1ccccc1-n1c(C(C)N2CCN(C(=O)COc3ccc(Cl)cc3)CC2)nc2ccccc2c1=O [erastin],0.956,1.1
